# Test results as given in PubChem BioAssay AID686979 (National Center for Advancing Translational Sciences (NCATS), 2013).
# Screen size: about 420,000 compounds; about 50,000 (12%) were called active. About 26% were inconclusive and are not listed. Calls follow the shape of the dose curve; as a rule, active = well fitted inhibition curve with a large enough effect; inconclusive = small, poorly fitted or top-dose-only effect; inactive = flat fitted curve, though single readings scatter. Many of the other results were omitted from the sample, so actives are more common in it than they were.
# Assay: qHTS for Inhibitors of human tyrosyl-DNA phosphodiesterase 1 (TDP1): qHTS in cells in presence of CPT; also: nearly all actives have a fitted effect of over 55% in size
# Conditions: chicken DT40 Tdp1-/-;hTDP1 cells + 20 nM CPT, ATP luminescence, 48 h; series mostly up to 46.2 µM; activity change, negative = growth inhibition: at the top concentration
# Summary of the method: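 Chicken DT40 Tdp1-/- cells complemented with human TDP1, 400 cells/well, exposed to compounds plus 20 nM camptothecin for at least 48 h at 37 C; viability read as ATP content by CellTiter-Glo luminescence.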
# % is scaled to controls: 0 for no effect and ±100 for the full control effect; potency is read from the fitted curve at half-maximal effect.
Compound,"activity change, negative = growth inhibition",Potency
OC(COc1ccccc1)Cn1cc(Br)cn1 (stereo not drawn),5.11% (inactive),
COc1ccc([N+](=O)[O-])cc1N(CC(=O)Nc1ccccc1C(=O)N1CCOCC1)S(C)(=O)=O,9.2% (inactive),
COc1ccccc1-c1nc(NCCNC(C)=O)c2ccccc2n1,0.18% (inactive),
COc1ccc(-c2ccc(CN3C(CC(C)C)C(=O)N(Cc4cn(CC5CCCCC5)nn4)CCS3(=O)=O)cc2)cn1 (stereo not drawn),,20.6 µM (active)
CCn1c(SCC(=O)Nc2nccs2)nnc1-c1ccco1,1.22% (inactive),
NS(=O)(=O)c1ccc(NC(=O)COC(=O)c2c3c(nc4ccccc24)/C(=C\c2ccc4c(c2)OCO4)CCC3)cc1,,18.4 µM (active)
CCOC(=O)c1c(NC(=O)CSc2nccc(=O)[nH]2)sc(C)c1C,-10.7% (inactive),
O=C(CC1CCCCC1)NCc1ccc(F)cc1,-1.57% (inactive),
CN(C)c1nc(NN)nc(Nc2ccc(F)cc2)n1,-9.38% (inactive),
CCOC(=O)C(C)n1cnc2scc(-c3ccc(C)c(C)c3)c2c1=O (stereo not drawn),-0.242% (inactive),
CCc1ccccc1NC(=O)c1cnn(-c2ccc(F)cc2)c1C1CCNCC1,3.96% (inactive),
COc1cc(-c2nc(S(=O)(=O)c3ccc(Cl)cc3)c(N(C)C)o2)cc(OC)c1OC,-27.9% (inactive),
Cc1cccc(NC(=O)COC(=O)c2ccccc2OCc2cccc(Br)c2)c1,,17.8 µM (active)
CNC(=S)NNC(=O)c1oc2nc(-c3ccccc3)cc(-c3ccco3)c2c1N,-5.83% (inactive),
O=C(COC(=O)/C=C/c1ccc(Br)o1)Nc1cccc(S(=O)(=O)N2CCOCC2)c1,2.67% (inactive),
Cc1c(C(=O)NNC(=O)c2ccncc2)oc2ccccc12,22.9% (inactive),
COCCNC(=O)CN(Cc1ccco1)C(=O)CCC(=O)Nc1nccs1,1.07% (inactive),
Cc1ccc(-c2nc(C#N)c(NCCCn3ccnc3)o2)cc1,0.177% (inactive),
CSc1ccc(CN2CCC2(C)C(=O)NCc2ccccc2Br)cc1 (stereo not drawn),,18.4 µM (active)
O=C(NC(Nc1nc2ccc([N+](=O)[O-])cc2s1)(C(F)(F)F)C(F)(F)F)c1ccccc1,,0.461 µM (active)
COc1cc(F)c(C2=CC(=O)CC(C)(C)C2)cc1F,-23.9% (inactive),
Cc1ccc(C(=O)N2CC(=O)Nc3ccccc32)o1,-0.865% (inactive),
O=C(NCCS(=O)(=O)N1CCN(c2ccc(F)cc2)CC1)c1ccccc1Br,-15% (inactive),
Cc1ccc(C(=O)Nc2c(C(=O)NC(C)(C)C)oc3ccccc23)cc1,,20.6 µM (active)
CCc1nc2c(OCCOc3ccccc3)cccn2c1N(C)C(=O)c1cccs1,,25.9 µM (active)
CCCn1nnnc1NCc1ccc(CC)cc1,-1.3% (inactive),

Compound,"activity change, negative = growth inhibition",Potency
COc1cc(NC(=O)CSc2nc3nc(C)c(Cc4ccc(C)cc4)c(C)n3n2)cc(OC)c1OC,,13 µM (active)
COc1ccc(Cl)cc1NC(=O)c1sc2nc3c(cc2c1N)CN(C)CC3,,23.1 µM (active)
COc1cc(/C=C2\C(=N)N3N=C(CC(=O)N4CCOCC4)SC3=NC2=O)cc(OC)c1OC,-6.19% (inactive),
Cc1cc(NCc2cccnc2)no1,-0.255% (inactive),
COc1cccc(NC(=O)COc2cc(C)cc3oc(=O)cc(C)c23)c1,-0.0121% (inactive),
COc1cc2nc(CN(C)Cc3ccc(F)cc3)[nH]c(=O)c2cc1OC,-27.7% (inactive),
NCCCNCCCCN(CCCN)/[N+]([O-])=N/O,,13.3 µM (active)
COc1ccc(OC)c(C(=O)c2ccc(Cl)cc2)c1,2.77% (inactive),
O=C(NCc1ccc(Cl)cc1)c1ccc2c(c1)nnn2C1CCCC1,-26.8% (inactive),
CC(OC(=O)c1ccc(NC(=O)CC#N)cc1)C(=O)Nc1ccc(S(=O)(=O)N2CCCC2)cc1 (stereo not drawn),-20% (inactive),
CCOc1[nH]n(-c2ccc(Cl)cc2)c(=O)c1C=Nc1ccc(O)cc1,,5.8 µM (active)
COCCNC(=O)c1ccc(-n2c(SCc3cccnc3)nc3ccccc3c2=O)cc1,2.47% (inactive),
COc1cccc(-c2coc3cc4oc(=O)c(CC(=O)O)c(C)c4cc23)c1,0.503% (inactive),
O=C(NNC(=S)Nc1ccc(Br)cc1Cl)c1ccco1,1.82% (inactive),
Cc1cc(OCCN2CCCC2)cc(C(C)C)c1,-26.9% (inactive),
COC(=O)c1ccccc1NC(=O)C1CC(=O)N(c2ccc(OC)cc2)C1 (stereo not drawn),-0.242% (inactive),
NC(=O)COC(=O)c1sc2cc(F)ccc2c1Cl,1.25% (inactive),
COc1ccc(-c2cc(C(F)(F)F)nc(SCC(=O)Nc3ccc4c(c3)OCO4)n2)cc1OC,2.49% (inactive),
c1ccc(Nc2nc(N3CCOCC3)c3ccccc3n2)cc1,,20.6 µM (active)
C=CCOc1cccc(CNCc2cccnc2)c1,-0.189% (inactive),
CCCc1c(C)nc2c(Br)cccc2c1Cl,-1.98% (inactive),
CCOC(=O)c1cccc(NS(=O)(=O)c2cc(-c3cnc(C)o3)ccc2OC)c1,,10.3 µM (active)
Cn1c(CC(=O)Nc2ccc(F)cc2)nnc1SCC(=O)NC1CCCCC1,2.42% (inactive),
CC(=O)N1C(=O)/C(=C2\SC(=S)N(NC(=O)c3ccc(O)cc3)C2=O)c2ccccc21,-9.38% (inactive),
O=C(Nc1ccc2ccccc2c1)/C(=C\c1ccc2c(c1)OCO2)NC(=O)c1ccco1,1.81% (inactive),
CC(NC(=O)c1cc(=O)[nH]c2ccccc12)c1ccc(F)cc1F (stereo not drawn),7.75% (inactive),

Compound,"activity change, negative = growth inhibition",Potency
CCCc1cc(C(=O)Nc2ccc(Cl)cn2)cs1,0.0898% (inactive),
CC(=O)N1CCN(CC(=O)Nc2ccc(SC(F)F)cc2)CC1,-15.2% (inactive),
Cc1ccc2c(c1)N(CC(=O)N1CCOCC1)C(=O)CO2,18.3% (inactive),
CCC(=O)Oc1cccc(C(=O)Nc2ccc(-c3nnc(-c4ccco4)o3)cc2)c1,,6.51 µM (active)
CSc1ccccc1C(=O)OCC(=O)N1CCN(C(C)=O)CC1,-0.484% (inactive),
COC(=O)c1c(-c2ccsc2)oc2ccc(-c3cc(OC)c(OC)c(OC)c3)cc12,,18.4 µM (active)
CC1(C(=O)NCc2ccccc2)CN(S(C)(=O)=O)CC(=O)N1CC(F)(F)F (stereo not drawn),-1.16% (inactive),
O=C(Nc1ccccc1N1CCCCC1)c1cccc(F)c1,-28.7% (inactive),
COC(=O)C1=C(C)N(C)C(=S)NC1c1cc(OC)ccc1OC (stereo not drawn),-20.3% (inactive),
CCNC(=S)N1CCN(CCN=CC2=C(O)CC(C)(C)CC2=O)CC1,3.82% (inactive),
CN(CCc1ccccc1)c1ccc([N+](=O)[O-])cn1,-24.2% (inactive),
N#C[C@]1(S(=O)(=O)c2ccccc2)C[C@@H]2ON=C(c3cccc(Br)c3)[C@@H]2C1,,9.2 µM (active)
CCN(CC)C(=O)Cn1cc(S(=O)(=O)CC(=O)NCc2ccc3c(c2)OCO3)c2ccccc21,-2.09% (inactive),
Cc1cccc(OCC(=O)Nc2ccc(C(=O)O)cc2NC(=O)COc2cccc(C)c2)c1,-8.69% (inactive),
O=C(CSc1nccc(=O)[nH]1)Nc1ccc(N2CCOCC2)c(Cl)c1,-2.28% (inactive),
CC[C@@]1(C(=O)OC)N[C@H](CN(C)C(C)=O)[C@@H]2C(=O)N(C)C(=O)[C@@H]21,-0.511% (inactive),
N/C(=N\OC(=O)c1ccc2c(c1)OCO2)c1ccc(Br)cc1,-16.9% (inactive),
COc1ccc(S(=O)(=O)N(C)CC(=O)N2CCCC2)cc1,2.13% (inactive),
Cn1c(=O)c(-c2ccccc2)nc2cnc(N3CCNCC3)nc21,-14.6% (inactive),
CC(=O)NN=C(C)c1ccc(NC(=O)C2CC2)cc1,-93.7% (inactive),
COC(=O)c1ccc2nc(-c3cccc(Br)c3)c(Cc3ccccc3C(F)(F)F)n2c1,-1.17% (inactive),
CCC(C)[C@H](NC(=O)N1CCn2c1nc1ccccc12)C(=O)NCc1ccc(OC)cc1 (stereo partly drawn),,20.6 µM (active)
COc1ccc(N)c(C)c1,5.04% (inactive),
COc1ccc(CNC(=O)CCn2cccc2)cc1,-2.52% (inactive),
CC1CC(C)(C)CC2(C1)NC(=O)N(CC(=O)Nc1nccs1)C2=O (stereo not drawn),1.24% (inactive),
CC(OC(=O)c1ccc2ccccc2n1)C(=O)c1ccccc1 (stereo not drawn),-20.7% (inactive),

Compound,"activity change, negative = growth inhibition",Potency
C/C=C/NNC(=O)Cc1ccc(OC)cc1,,3.55 µM (active)
Cn1nc(C(F)(F)F)c2cc(NC(=O)OCC(C)(C)C)sc21,-0.896% (inactive),
CCOc1ncccc1C(=O)NNC(=O)c1cccc(S(=O)(=O)Nc2ccccc2OC)c1,-0.192% (inactive),
Cc1ccc(Cn2c(SCC(=O)N/N=C/c3ccccc3OCC(=O)O)nc3ccccc32)cc1,-7.54% (inactive),
COc1ccc(N(C(=O)c2cccnc2)S(=O)(=O)c2ccc(OC)c(OC)c2)cc1,-24.6% (inactive),
CCOc1cc2ccccc2cc1C(=O)Nc1ccccn1,0.36% (inactive),
COc1ccc(CCNCc2c(-c3ccccc3)n(C)c3ccccc23)cc1,,16.4 µM (active)
O=C1N(Cc2ccc3c(c2)OCO3)c2ccccc2C1(O)c1c[nH]c2ccccc12 (stereo not drawn),,18.4 µM (active)
CC1(C)CCCC2=C1CC1C(=O)N(c3ccccc3)C(=O)C1C2 (stereo not drawn),-11.4% (inactive),
CC(C)CNC(=O)C(=O)NCC(c1ccc2c(c1)OCO2)N1CCOCC1 (stereo not drawn),3.18% (inactive),
CC(C)(C)OC(=O)N1CCC(C(=O)NNC(=O)c2ccc(Cl)cc2Cl)CC1,-11.4% (inactive),
CC(=O)NNc1cc(=O)c2c(=O)n(C)c(=O)n(C)c2[nH]1,-1.94% (inactive),
Cc1ccc(-c2noc(CSc3nnc(-c4ccc(Cl)cc4)n3C)n2)cc1,,18.4 µM (active)
CCc1ccc(CNC(=O)C2CCCN(c3nc4ccccc4o3)C2)cc1 (stereo not drawn),-19.6% (inactive),
COc1cccc(-n2c(N)cc(=O)nc2SCC(=O)Nc2cc(C)on2)c1,-3.53% (inactive),
Cc1cccc(C)c1NC(=O)CN1C(=O)C(C)Oc2ccccc21 (stereo not drawn),5.54% (inactive),
COC(=O)c1cccc(NC(=O)CSc2nc(C)cc(=O)[nH]2)c1,-4.36% (inactive),
Cc1ccc(SCC(=O)Nc2ccc3c(c2)OCCO3)cc1,0.128% (inactive),
Cc1ccc(Cn2c(CNC(=O)Cc3cccc(C)c3)nc3cccnc32)cc1,,13 µM (active)
COc1cc(CNCc2cccs2)cc(Br)c1OC,-7.72% (inactive),
CCOC(=O)N1CCC(N2Cc3cccc(C(=O)Nc4ccc(S(=O)(=O)N(CC)CC)cc4)c3C2=O)CC1,-18.8% (inactive),
COc1ccc(CCNC(=O)c2c(C)nn(-c3ccccc3)c2Cl)cc1,-17.4% (inactive),
O=C1c2ccccc2C(=O)N1CCCCCCN1C(=O)c2ccccc2C1=O,-18% (inactive),
CC(=O)c1ccc(NC(=O)c2cc(-c3cccs3)on2)cc1,4.84% (inactive),
O=C(CCNC(=O)c1ccccc1Cl)NCc1ccco1,-9.02% (inactive),
